# Data: the supplement of paper PMC8728848
# The entries come from a sample that favours the strongest signals as a whole.
# How the values were obtained:
# Assay in all cases: glycan array binding signal (z-score within array); higher = stronger binding
# Settings in all cases: glycan notation: IUPAC condensed, linker removed
# [1] = molecular target: GlcNAc(a1-4)Gal(b1-4)GlcNAc(b1-3)Gal(b1-4)Glc
# How it was run: (§1)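 The binding signal is a Z-score computed within each array and averaged over linkers. Arrays of the same protein sequence at different concentrations or buffers were also averaged together. Data originate from 3228 arrays in the Consortium for Functional Glycomics database, kept only where the protein sequence was available.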
# [2] = molecular target: GlcNAc(b1-2)Man(a1-3)[GlcNAc(b1-2)Man(a1-6)]Man(b1-4)GlcNAc(b1-4)[Fuc(a1-6)]GlcNAc
# How it was run: as §1
# [3] = molecular target: GlcNAc(b1-2)[GlcNAc(b1-6)]Man(a1-6)[GlcNAc(b1-2)Man(a1-3)]Man(b1-4)GlcNAc(b1-4)[Fuc(a1-6)]GlcNAc
# How it was run: as §1
# [4] = molecular target: GlcNAc(b1-3)Gal(b1-4)GlcNAc(b1-2)Man(a1-3)[GlcNAc(b1-3)Gal(b1-4)GlcNAc(b1-2)Man(a1-6)]Man(b1-4)GlcNAc(b1-4)[Fuc(a1-6)]GlcNAc
# How it was run: as §1
# [5] = molecular target: GlcNAc(b1-3)Gal(b1-4)GlcNAc(b1-3)Gal(b1-4)GlcNAc
# How it was run: as §1
# [6] = molecular target: GlcNAc(b1-3)Gal(b1-4)GlcNAc(b1-3)Gal(b1-4)GlcNAc(b1-3)Gal(b1-4)GlcNAc(b1-3)Gal(b1-4)GlcNAc(b1-2)Man(a1-3)[GlcNAc(b1-3)Gal(b1-4)GlcNAc(b1-3)Gal(b1-4)GlcNAc(b1-3)Gal(b1-4)GlcNAc(b1-3)Gal(b1-4)GlcNAc(b1-2)Man(a1-6)]Man(b1-4)GlcNAc(b1-4)[Fuc(a1-6)]GlcNAc
# How it was run: as §1
# GlcNAc(b1-3)GalNAc = molecular target: GlcNAc(b1-3)GalNAc
# How it was run: as §1
# [7] = molecular target: GlcNAc(b1-4)GlcNAc(b1-4)GlcNAc
# How it was run: as §1
# [8] = molecular target: Kdn(a2-3)Gal(b1-4)[Fuc(a1-3)]GlcNAc
# How it was run: as §1
# [9] = molecular target: Man(a1-2)Man(a1-3)[Man(a1-2)Man(a1-6)]Man(a1-6)[Man(a1-2)Man(a1-2)Man(a1-3)]Man
# How it was run: as §1
# [10] = molecular target: Man(a1-2)Man(a1-3)[Man(a1-6)]Man(a1-6)[Man(a1-2)Man(a1-3)]Man(b1-4)GlcNAc(b1-4)GlcNAc
# How it was run: as §1
# [11] = molecular target: Man(a1-3)[Man(a1-6)]Man(b1-4)GlcNAc(b1-4)[Fuc(a1-6)]GlcNAc
# How it was run: as §1
# [12] = molecular target: Neu5Ac(a2-3)Gal(b1-4)GlcNAc(b1-2)Man(a1-3)[GlcNAc(b1-4)][Neu5Ac(a2-3)Gal(b1-4)GlcNAc(b1-2)Man(a1-6)]Man(b1-4)GlcNAc(b1-4)GlcNAc
# How it was run: as §1
# [13] = molecular target: Neu5Ac(a2-3)Gal(b1-4)GlcNAc(b1-3)Gal(b1-4)GlcNAc(b1-3)Gal(b1-4)GlcNAc
# How it was run: as §1
# [14] = molecular target: Neu5Ac(a2-3)Gal(b1-4)[Fuc(a1-3)]GlcNAc(b1-6)[Gal(b1-3)]GalNAc
# How it was run: as §1
# [15] = molecular target: Neu5Ac(a2-3)[GalNAc(b1-4)]Gal(b1-4)Glc
# How it was run: as §1
# [16] = molecular target: Neu5Ac(a2-3)[GalNAc(b1-4)]Gal(b1-4)GlcNAc(b1-3)GalNAc
# How it was run: as §1
# [17] = molecular target: Neu5Ac(a2-6)Gal(b1-3)GlcNAc(b1-3)[Gal(b1-4)GlcNAc(b1-6)]Gal(b1-4)Glc
# How it was run: as §1
# [18] = molecular target: Neu5Ac(a2-6)Gal(b1-4)GlcNAc
# How it was run: as §1
# [19] = molecular target: Neu5Ac(a2-6)Gal(b1-4)GlcNAc(b1-2)Man(a1-3)[Gal(b1-4)GlcNAc(b1-2)Man(a1-6)]Man(b1-4)GlcNAc(b1-4)GlcNAc
# How it was run: as §1
# [20] = molecular target: Neu5Ac(a2-6)Gal(b1-4)GlcNAc(b1-2)Man(a1-3)[Man(a1-6)]Man(b1-4)GlcNAc(b1-4)GlcNAc
# How it was run: as §1
# [21] = molecular target: Neu5Ac(a2-6)Gal(b1-4)GlcNAc(b1-2)Man(a1-3)[Neu5Ac(a2-6)Gal(b1-4)GlcNAc(b1-2)Man(a1-6)]Man(b1-4)GlcNAc(b1-4)[Fuc(a1-6)]GlcNAc
# How it was run: as §1
# [22] = molecular target: Neu5Ac(a2-6)Gal(b1-4)GlcNAc(b1-3)Gal(b1-4)GlcNAc(b1-3)GalNAc
# How it was run: as §1
# [23] = molecular target: Neu5Ac(a2-8)Neu5Ac(a2-3)Gal(b1-4)GlcNAc
# How it was run: as §1
# [24] = molecular target: Neu5Gc(a2-3)Gal(b1-3)[Fuc(a1-4)]GlcNAc
# How it was run: as §1
# [25] = molecular target: Neu5Gc(a2-3)Gal(b1-4)GlcNAc
# How it was run: as §1
binder,measurement,setting,value
"LCA (Lens culinaris), P02870 (protein) MASLQTQMISFYLIFLSILLTTIFFFKVNSTETTSFSITKFSPDQKNLIFQGDGYTTKGKLTLTKAVKSTVGRALYSTPIHIWDRDTGNVANFVTSFTFVIDAPSSYNVADEFTFFIAPVDTKPQTGGGYLGVFNSKEYDKTSQTVAVEFDTFYNAAWDPSNKERHIGIDVNSIKSVNTKSWNLQNGERANVVIAFNAATNVLTVTLTYPNSLEEENVTSYTLNEVVPLKDVVPEWVRIGFSATTGAEFAAHEVHSWSFHSELGGTSSSKQAADA",glycan array binding signal (z-score),[1],-0.135
same,glycan array binding signal (z-score),[2],5.54
same,glycan array binding signal (z-score),[3],8.45
same,glycan array binding signal (z-score),[4],5.29
same,glycan array binding signal (z-score),[5],-0.199
same,glycan array binding signal (z-score),[6],3.94
same,glycan array binding signal (z-score),GlcNAc(b1-3)GalNAc,-0.209
same,glycan array binding signal (z-score),[7],-0.184
same,glycan array binding signal (z-score),[8],-0.228
same,glycan array binding signal (z-score),[9],1.19
same,glycan array binding signal (z-score),[10],2.09
same,glycan array binding signal (z-score),[11],6.07
same,glycan array binding signal (z-score),[12],-0.262
same,glycan array binding signal (z-score),[13],-0.228
same,glycan array binding signal (z-score),[14],-0.145
same,glycan array binding signal (z-score),[15],-0.235
same,glycan array binding signal (z-score),[16],0.102
same,glycan array binding signal (z-score),[17],-0.232
same,glycan array binding signal (z-score),[18],-0.202
same,glycan array binding signal (z-score),[19],-0.188
same,glycan array binding signal (z-score),[20],-0.239
same,glycan array binding signal (z-score),[21],4.04
same,glycan array binding signal (z-score),[22],-0.224
same,glycan array binding signal (z-score),[23],-0.237
same,glycan array binding signal (z-score),[24],-0.207
same,glycan array binding signal (z-score),[25],-0.219
